Where “and” joins values, the source holds several entries; their conditions need not be identical. Identical values can stand only once. The whole screen tested about 16,000 compounds, of which about 5,800 (36%) were called active. Inconclusive results (about 23%) are left out. Calls come from the whole dose curve; as a rule, active = well fitted curve in the direction sought with a large enough effect; inconclusive = small, poorly fitted or top-dose-only effect, or effect the other way; inactive = no such curve, though single readings can be large or run the other way. Some of the results follow. Where a structure was tested more than once in an assay, its records may differ in their call.
target: Cytochrome P450 2C19 (Homo sapiens) (UniProt P33261); test: Cytochrome panel assay with activity outcomes; conditions: recombinant CYP, pro-luciferin dealkylation, luminescence, p450-cyp2c19; series mostly up to 57.1 µM; activity, negative = inhibition: at the top concentration
Sequence (P33261 whole entry, looked up): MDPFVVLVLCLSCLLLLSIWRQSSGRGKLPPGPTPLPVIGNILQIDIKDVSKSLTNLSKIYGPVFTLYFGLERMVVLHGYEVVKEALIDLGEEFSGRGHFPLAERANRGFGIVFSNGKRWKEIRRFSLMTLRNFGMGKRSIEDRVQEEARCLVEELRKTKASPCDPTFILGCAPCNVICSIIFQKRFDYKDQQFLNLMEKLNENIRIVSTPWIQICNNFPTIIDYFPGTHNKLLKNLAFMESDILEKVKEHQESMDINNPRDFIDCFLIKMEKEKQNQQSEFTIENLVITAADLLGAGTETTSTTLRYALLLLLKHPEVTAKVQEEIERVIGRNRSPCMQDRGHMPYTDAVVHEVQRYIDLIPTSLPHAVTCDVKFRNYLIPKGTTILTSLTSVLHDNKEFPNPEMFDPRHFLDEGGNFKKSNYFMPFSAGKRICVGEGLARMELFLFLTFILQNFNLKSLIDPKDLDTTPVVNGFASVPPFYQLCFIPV
% is set by controls: 0 for no effect and ±100 for the full control effect.

Row | Compound | AC50 | activity, negative = inhibition
1 | Cc1nc2c(ccc3nc(NC(=O)c4ccc5c(c4)OCCO5)sc32)s1 | 2.51 µM (active) | 
2 | COCCCNC(=O)C1CC(=O)N(CCc2ccc(OC)c(OC)c2)C1 (centres undefined) |  | -23.4% (inactive)
3 | COc1ccc(C(=O)c2ccccc2)cc1Br | 8.91 µM (active) | 
4 | CCCC(=O)N=C1SC2CS(=O)(=O)CC2N1c1ccc(CC)cc1 (centres undefined) | 7.08 µM (active) | 
5 | Cc1ccccc1NC1=NC(=S)N(c2ccccc2)C12CCOC(C)(C)C2 (centres undefined) |  | -25.6% (inactive)
6 | CC1(C)O[C@@H]2O[C@H]([C@@H]3COC(C)(C)O3)[C@H](N)[C@H]2O1 |  | 14.5% [at 11.4 µM] (inactive)
7 | CCCCCCN1Cc2ccccc2C1 | 10 µM (active) | 
8 | Cc1cc(C)c(O)c(Cc2cccc(Cc3cc(C)cc(C)c3O)c2O)c1 |  | 8% [at 11.4 µM] (inactive)
9 | Cn1c(SCC(=O)NC2CC2)nnc1-c1cccc(NC(=O)c2ccccc2F)c1 |  | 5.1% (inactive)
10 | CCCCCNCc1cccc(Br)c1 | 11.2 µM (active) | 
11 | Cc1ccc(NCC(=O)N/N=C\c2ccc([N+](=O)[O-])o2)cc1 | 8.91 µM (active) | 
12 | COCCn1c(=O)c(-c2cc(F)cc(F)c2)nc2cnc(N(C)C)nc21 |  | 38.8% (inactive)
13 | CC1(C)C2([N+](=O)[O-])CN3CC1([N+](=O)[O-])CN(C2)C31CCCC1 |  | 3.32% (inactive)
14 | C/C(CCN1CCc2nc(-c3ccccc3)c(-c3ccccc3)cc2C1)=N\OC[C@@H](C)[C@H](OCc1ccccc1)C(C)C | 1.58 µM (active) | 
15 | Cc1cc(C)n2nc(-c3sccc3-n3cccc3)cc2n1 | 7.08 µM (active) | 
16 | COc1ccc2[nH]cc(CCNc3cc(-c4cccnc4)ncn3)c2c1 | 25.1 µM (active) | 
17 | C[C@@H](CN(C)C)CN1c2ccccc2CCc2ccccc21 | inactive | 
18 | O=C(OCc1cccc(F)c1)c1ccc2c(c1)-c1ccccc1C2=O | 11.2 µM (active) | 
19 | O=C(O)Cn1ccnc1[N+](=O)[O-] |  | 4.05% [at 11.4 µM] (inactive)
20 | CC(C)[C@H](NC(=O)OC(C)(C)C)[C@@H](O)CC(=O)OC(C)(C)C |  | -17.9% [at 11.4 µM] (inactive)
21 | O=P(O)(CCc1ccccc1)C(O)c1ccccc1 (centres undefined) |  | -48.5% (inactive)
22 | Cc1ccc(S(N)(=O)=O)cc1NC(=O)/C=C/c1cccs1 |  | -24.6% (inactive)
23 | COc1ccc(OCCn2c(C)c(/C=N/n3cnnc3)c3ccccc32)cc1 | 0.355 µM (active) | 
24 | Fc1ccc(-c2cn3cc(C(F)(F)F)cc(Cl)c3n2)cc1 | 10 µM (active) | 

Row | Compound | AC50 | activity, negative = inhibition
25 | Nc1ccc(Sc2cnn(-c3ccccc3)c(=O)c2Cl)cc1 | 0.1 µM (active) | 
26 | CN1CCN(c2ncc3nc(-c4cccc(C#N)c4)c(=O)n(C)c3n2)CC1 |  | -41.4% (inactive)
27 | O=C(O)CN(CCN(CC(=O)O)CC(=O)O)CC(=O)O.[Mn] |  | -2.62% [at 11.4 µM] (inactive)
28 | CCN(CC)c1nc(Nc2ccccc2)nc(Oc2ccc(C(=O)OC)cc2)n1 | 7.94 µM (active) | 
29 | CCOc1ccc(-c2nnc3n2N=C(c2ccc(OC)cc2)CS3)cc1 | 4.47 µM (active) | 
30 | CC(C)CN1CCCC2(CCN(C(=O)c3cccc(F)c3)CC2)C1 |  | -33.2% (inactive)
31 | CC1(C)CC(=O)C2=C(C1)Oc1nc3ccccc3cc1C2C(C#N)C#N (centres undefined) |  | -22% (inactive)
32 | Cc1ccc(NC(=O)N(Cc2ccco2)C(C)c2ccco2)cc1C (centres undefined) | 5.62 µM (active) | 
33 | O=C(O)c1ccccc1-c1ccc(/C=c2\sc3nc4cc(Br)cnc4n3c2=O)o1 | 35.5 µM (active) | 
34 | CO[C@@H]1COC(=O)[C@H](C)NC(=O)[C@@H](C)COC(=O)CCC[C@H]1C |  | 15.2% [at 11.4 µM] (inactive)
35 | C=CC(C)(C)c1[nH]c2ccccc2c1C1=C(O)C(=O)C(c2c[nH]c3c(CC=C(C)C)cccc23)=C(O)C1=O | 1.26 µM (active) | 
36 | CN(C)CC(O)COc1ccc(C(C)(C)c2ccc(OCC(O)CN(C)C)cc2)cc1 (centres undefined) |  | -6.76% (inactive)
37 | COCC(=O)N(C)c1nnc(-c2ccc([N+](=O)[O-])cc2)s1 |  | -87.4% (inactive)
38 | Cc1ccc(N(C(=O)c2csnn2)C(C(=O)NC(C)(C)C)c2cccs2)cc1 (centres undefined) | 2.51 µM (active) | 
39 | COc1ccc2[nH]cc(CCNc3ncncc3-c3c(C)noc3C)c2c1 | 3.16 µM (active) | 
40 | Cc1c(CCC(C)C)c(-n2ccnc2C)n2c(nc3ccccc32)c1C#N |  | 9.23% (inactive)
41 | Cn1c(=O)c2cc(S(=O)(=O)NCCC(=O)Nc3ccc(Cl)cc3)ccc2n(C)c1=O |  | -26.7% (inactive)
42 | N#CC1=C(N)OC2=C(C(=O)CCC2)C12CCC1(CC2)OCCO1 |  | -60.8% (inactive)
43 | O=C(CSc1c[nH]c2ccccc12)N1CCOCC1 | 1.58 µM (active) | 
44 | N.N.O=C(O)C1(C(=O)O)CCC1.[Pt] | 3.98 µM (active) | 
45 | Cc1cnc(CNc2ncncc2-c2ccccc2CN(C)C)cn1 | inactive | 
46 | Clc1ccc(COn2c(-c3ccccc3)nc3ccccc32)cc1 | 0.141 µM (active) | 
47 | O=C(CCNS(=O)(=O)c1ccc2c(c1)CCC(=O)N2)NCc1ccc2c(c1)OCO2 |  | -25% (inactive)
48 | Cc1ccc(SCCNC(=S)Nc2ccc(C)c(C)c2)cc1 | 3.16 µM (active) | 

Row | Compound | AC50 | activity, negative = inhibition
49 | C=CCOc1ccccc1OC[C@H](O)CNC(C)C |  | -20% [at 25.6 µM] (inactive)
50 | Brc1ccc(-c2nnc(-c3cccc(Br)c3)o2)cc1 |  | -11.7% (inactive)
51 | O=C1[C@H]2[C@H]3[C@H](O)[C@H](O)C/C(=N/OC[C@@H](O)COCc4ccco4)[C@H]3CC[C@@H]2C(=O)N1C1CCCCC1 |  | -5.34% [at 11.4 µM] (inactive)
52 | CSc1nc2n(n1)C(c1cccc(F)c1)C(C(=O)Nc1ccc(C)cc1C)=C(C)N2 (centres undefined) |  | 21.6% (inactive)
53 | Cn1cccc1C(=O)N1CCC[C@@]2(CCN(Cc3ccc(C#N)cc3)C2)C1 |  | 11.3% (inactive)
54 | CCn1c(O)c(/C=C2\C=Nc3ccccc32)sc1=Nc1ccc(C)cc1 | 2 µM (active) | 
55 | O=C(Nc1ccc(Nc2ccc3c(c2)C(=O)c2ccccc2C3=O)c2c1C(=O)c1ccccc1C2=O)c1ccccc1 |  | -23.9% [at 11.4 µM] (inactive)
56 | CCc1sc(-c2c(C#N)c(N)nc3c2CCCCCC3)cc1[N+](=O)[O-] | 3.98 µM (active) | 
57 | CO[C@H]1COC(=O)C/C=C\[C@H](C)COC(=O)[C@@H](C)NC(=O)C/C=C\[C@@H]1C |  | -31.5% [at 11.4 µM] (inactive)
58 | CC(C)COP(=O)(OCC(C)C)C(O)c1ccccc1F (centres undefined) |  | -5.54% (inactive)
59 | O=C(OCC(=O)c1cccs1)c1cccc(C(=O)OCC(=O)c2cccs2)n1 | 17.8 µM (active) | 
60 | O=C(/C=C/c1ccc2ccccc2c1)c1ccoc1 | 2 µM (active) | 
61 | COc1ccc2[nH]cc(CCNc3ncncc3-c3ccccc3C)c2c1 | 0.0501 µM (active) | 
62 | Cc1cc(-c2ccccc2)nnc1NCCN1CCOCC1 |  | -34.1% [at 25.6 µM] (inactive)
63 | Cc1cccc(NC(=S)c2nc3ccccc3s2)c1 | 5.62 µM (active) | 
64 | O=C(c1ccc(Cl)c(Cl)c1)c1cc(-c2ccccn2)c(N2CCOCC2)s1 | 7.94 µM (active) | 
65 | Cn1c(CNS(=O)(=O)c2ccc(Cl)cc2)n[nH]c1=S |  | -15.7% (inactive)
66 | Nc1nc2c(c(=O)[nH]1)CN(CCCN1CCOCC1)CN2 |  | 24.4% [at 11.4 µM] (inactive)
67 | Nc1ccc(N(S(=O)(=O)c2ccccc2)S(=O)(=O)c2ccccc2)c(Cl)c1 | 0.158 µM (active) | 
68 | CN(C1CCCCC1)S(=O)(=O)c1ccc(NC(=S)NC(=O)c2cccs2)cc1 | 3.55 µM (active) | 
69 | O=C(Cc1ccccc1[N+](=O)[O-])NCc1ccccc1Cl | 31.6 µM (active) | 
70 | CCN1CCC[C@@H](OC(=O)C(c2ccccc2)c2ccccc2)C1 |  | -20.1% [at 25.6 µM] (inactive)
71 | CCOC(=O)C1CCCN(C(=O)CSCc2ccccc2)C1 (centres undefined) | 11.2 µM (active) | 
72 | C[C@@H](C(=O)NCc1cccc2ccccc12)[C@H]1C[C@]1(C)[C@H](NC(=O)OCc1ccccc1)c1ccccc1 | 2.51 µM (active) | 

Row | Compound | AC50 | activity, negative = inhibition
73 | CN1CCN(c2ncc3nc(-c4cc(F)cc(F)c4)c(=O)n(CCc4ccccc4)c3n2)CC1 |  | -7.74% (inactive)
74 | CS(=O)(=O)c1ccccc1-c1nc(-c2cc(C(F)(F)F)cc(C(F)(F)F)c2)no1 |  | -26.9% (inactive)
75 | CCNC(=S)N1CC(C)OC(C)C1 (centres undefined) |  | 13.7% (inactive)
76 | CS(=O)(=O)N1CCC2(CCN(C(=O)Nc3cccc(C#N)c3)CC2)CC1 |  | -27.4% (inactive)
77 | O=C(N/N=C/c1cccc(F)c1)c1csc2c1CCCC2 | 7.08 µM (active) | 
78 | CCCn1cnc2c1c(=O)n(CCCCC(C)=O)c(=O)n2C |  | 44.8% (inactive)
79 | O=C1CC(c2ccc3c(c2)OCO3)Sc2nc3ccccc3n21 (centres undefined) | 2 µM (active) | 
80 | OCCCN=C1CCCCC1 |  | 31.2% [at 11.4 µM] (inactive)
81 | O=C(Nc1ccc2c(c1)OCCO2)c1cc2sccc2n1Cc1ccc(F)cc1 | 1 µM (active) | 
82 | CN(C)c1ncc2ncc(=O)n(Cc3cccs3)c2n1 | 10 µM (active) | 
83 | O=C(CC(=O)N/N=C\c1c(Cl)cccc1Cl)NCc1ccccc1 | 2.51 µM (active) | 
84 | CN(C)c1ncc2nc(-c3cccs3)c(=O)n(-c3ccccc3)c2n1 |  | -10.1% (inactive)
85 | Clc1cccc(Cl)c1NC1=NCCN1 | inactive and 5.01 µM (active) | 
86 | CCn1nc2cc(C(=O)NCC34CC5CC(CC(C5)C3)C4)ccc2c1OC | 22.4 µM (active) | 
87 | COc1ccc(OC)c(NC(=O)[C@H]2CC=CC[C@H]2C(=O)O)c1 |  | -9.87% (inactive)
88 | CC1CCN(CC(=O)N2c3ccccc3Sc3cc4ccccc4cc32)CC1 | 3.16 µM (active) | 
89 | COc1cc(NC(=S)NC(=O)c2c(OC)cccc2OC)ccc1NC(=O)c1cccs1 | 2 µM (active) | 
90 | O=C(NCc1ccco1)Nc1cccs1 | 11.2 µM (active) | 
91 | CC(NC(=O)Cc1ccc(F)cc1)c1ccccc1 (centres undefined) | 11.2 µM (active) | 
92 | O=C(O)[C@@H]1[C@@H](C(=O)Nc2ncccn2)[C@@H]2C=C[C@@H]1O2 |  | 0.77% [at 11.4 µM] (inactive)
93 | C[C@@H]1CN(CCCn2c3ccccc3c3ccccc32)C[C@H](C)N1 | 3.16 µM (active) | 
94 | C=C1C(=O)C=C2CN(C(=O)c3ccccc3)[C@@](Cc3ccc(OC)cc3)(C(=O)OC)[C@@H]12 | 20 µM (active) | 
